# Compounds without any hit were thinned out: in the full panel of roughly 83,000, 20% have a hit.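 Single-dose data. Exposure time 48 hours. Values below 10 considered active.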 A number with no mark means an inactive call. Calls of active or inactive are those of the source.
# Legend:
# Experiment in all cases: NCI-60 one-dose screen, 48 h (100 = growth as untreated, 0 = no growth, -100 = all killed)
# Settings in all cases: 10 µM unless noted
# HCT-15 colon = system: HCT-15 colon
# HT29 colon = system: HT29 colon
# SNB-19 CNS = system: SNB-19 CNS
# U251 CNS = system: U251 CNS
# PC-3 prostate = system: PC-3 prostate
# SK-MEL-5 melanoma = system: SK-MEL-5 melanoma
# UACC-62 melanoma = system: UACC-62 melanoma
# LOX IMVI melanoma = system: LOX IMVI melanoma
# SK-MEL-28 melanoma = system: SK-MEL-28 melanoma
# SNB-75 CNS = system: SNB-75 CNS
SMILES,growth (HCT-15 colon),growth (HT29 colon),growth (SNB-19 CNS),growth (U251 CNS),growth (PC-3 prostate),growth (SK-MEL-5 melanoma),growth (UACC-62 melanoma),growth (LOX IMVI melanoma),growth (SK-MEL-28 melanoma),growth (SNB-75 CNS) [%]
CNCc1cccc2c1OCCOCCOCCNS(=O)(=O)c1ccc(cc1)-c1cnc(N)c(n1)C(=O)N2,89.8%,12.4%,18.2%,14.1%,20.1%,77%,23.2%,2.85% (active),51%,–
COc1cccc(-c2cc(-c3cccc(Cl)c3)c(C#N)c(=O)[nH]2)c1,48.6%,103%,71.8%,73.2%,73.7%,68.6%,42.4%,75.1%,72.3%,–
Nc1[nH]c(=S)nc2oc(-c3ccccc3)c(-c3ccccc3)c12,97.3%,101%,98%,103%,97.4%,102%,91.5%,98%,101%,–
COc1ccc(/C=C(/C(=O)n2cnnn2)c2cc(OC)c(OC)c(OC)c2)cc1,15.5%,8.2% (active),17.4%,17.9%,13.1%,15.2%,20.1%,37%,43.8%,–
COc1ccc2c(c1)c(/C(O)=C1\COC(=O)C1=O)cn2Cc1ccc(F)cc1,87.8%,115%,100%,101%,89.7%,97.9%,88.9%,100%,105%,–
N#Cc1c(-c2ccccc2)nc(SCc2nnc(-c3ccc(Cl)cc3)o2)[nH]c1=O,101%,94.1%,100%,81%,61.5%,99.5%,98.5%,94.1%,110%,–
CC1(C)CC[C@]23CC[C@]4(C)[C@H](CC[C@@H]5[C@@]6(C)C/C(=C/c7ccncc7)C(=O)C(C)(C)[C@@H]6CC[C@]54C)[C@H]2[C@H]1OC3,73.4%,43.9%,83.4%,70%,51%,78.8%,90.5%,73.1%,76%,–
COc1cc(NC(=O)c2cncnc2Nc2ccc3c(ccn3Cc3ccccn3)c2)cc(OC)c1,30.7%,11.7%,58.3%,45.9%,38.2%,35.4%,58.1%,39.9%,63.8%,–
COc1cc(-c2nc3cc(Cl)c(Cl)cc3[nH]2)ccc1OCC(=O)N=Nc1c(O)[nH]c2ccc(Cl)cc12,58.4%,9.24% (active),9.74% (active),-89.4% (active),0.522% (active),-62.9% (active),-11.7% (active),-83.5% (active),-2.83% (active),–
Cc1ccccc1Nc1cc(O)c2c(=O)cc(-c3ccccc3)oc2c1,17.6%,69.9%,32.6%,36.2%,40.6%,23.5%,43.4%,30.9%,51.1%,–
CN1CCN(Cc2ccc(NC(=O)c3cncc(C#Cc4cnc(N)c5ccc(F)cc45)c3)cc2C(F)(F)F)CC1,-86.1% (active),-56.3% (active),29.4%,-92.4% (active),18.6%,-21.8% (active),20.6%,-90.3% (active),34.3%,–
COc1ccc(C2=CN3CC=CC3CC2=O)cc1 (stereo not drawn),95.2%,90.5%,105%,94.5%,92.1%,100%,105%,104%,102%,–
COc1ccc(C#Cc2ccc(=O)oc2-c2cc(OC)c(OC)c(OC)c2)cc1O,30.7%,33.9%,54.6%,39.7%,40.6%,24.5%,44%,41.4%,59%,–
Cc1c2cccnc2c(C)c2c1c1cc(CO)ccc1n2C,18.7%,16%,21.1%,14%,31%,30.6%,-16.6% (active),8.95% (active),30.6%,–
C#COc1cccc(Nc2ncnc3cc(NC(=O)[C@@H](C)Cl)ccc23)c1,11.6% [6.25 µM],0.0167% [6.25 µM] (active),19.3% [6.25 µM],4.37% [6.25 µM] (active),8.91% [6.25 µM] (active),14.2% [6.25 µM],24.9% [6.25 µM],11.4% [6.25 µM],38% [6.25 µM],–
COc1ccc(C(=S)N2CCN(c3ccc(Cl)cc3)CC2)cc1,116%,102%,86.3%,101%,103%,96.8%,84.5%,104%,110%,–
N#C/C(=C\C=C\c1ccc(-c2cc(Cl)ccc2Cl)o1)c1nc2ccccc2s1,102%,108%,92.2%,107%,93.2%,97.5%,–,–,118%,77.1
CC1(C)N=C(N)N=C(N)N1c1cccc(CCc2ccccc2)c1,85.8%,14.3%,31.3%,38.1%,34.6%,12%,24.7%,24%,46.3%,–
O=C1Nc2c(C(=O)O)cccc2/C1=N/c1n[nH]c(=S)s1,88.8%,105%,95.1%,84.9%,84.2%,102%,49.6%,61.2%,107%,–
CC(=O)OC(c1ccccc1)C1CCOC1=O (stereo not drawn),97.1%,99.5%,109%,99.1%,100%,102%,87.2%,96.7%,113%,–
CCN(CC)CCCN1C(=O)c2c(c(C)c3c(oc4ccc(O)cc43)c2C)C1=O,-77.5% (active),-40.3% (active),77.4%,47.3%,79.7%,48.4%,96%,-95.8% (active),81.8%,–
CCN1C2CCC1/C(=C\c1ccc(F)cc1)C(=O)/C2=C/c1ccc(F)cc1,30.4%,23.7%,51%,21.2%,38.5%,48.2%,35.7%,19.7%,72.5%,–
CC(=O)O[C@H]1C[C@@H]2C(C)(C)C(=O)CC[C@@]2(C)c2ccc(C(C)C)cc21,105%,111%,102%,97.7%,100%,103%,101%,105%,121%,–
CCOC(=O)c1c(C)nc2ccccc2c1/C=C/c1ccccc1,64.3%,82.6%,77.3%,79.7%,69.9%,-0.202% (active),52.2%,–,102%,–
COc1ccc(Cn2cc3c(c2-c2ccccc2)CCc2cnoc2-3)cc1,16.7%,11.7%,39.8%,29.4%,27.4%,-10% (active),24%,29.6%,56.4%,–
CNC(C)[C@H]1CCC2C3CC=C4C(=O)[C@@H](NC(=O)C=C(C)C)CC[C@]4(C)C3CC[C@@]21C (stereo partly drawn),-54.1% (active),-52% (active),53.4%,18.2%,6.67% (active),-89.8% (active),-67.2% (active),-54% (active),-86.1% (active),–
Cc1ccc(-c2csc(NC(=O)c3ccccc3CN3C(=O)c4ccccc4C3=O)n2)cc1,90.8%,97.1%,91.8%,95.5%,91.9%,95.5%,76.6%,–,99.9%,–
Cc1ccc2nc(-c3ccc(C(=O)NNC(=S)Nc4ccccc4)cc3)[nH]c2c1,87.1%,92.5%,97.8%,103%,85%,94.2%,98.9%,87.1%,95.3%,–
CCOC(=O)c1[nH]c2c(c1C)-c1[nH]c(=O)c(S(=O)(=O)c3ccccc3)cc1SC2,72.8% [100 µM],13.4% [100 µM],94.7% [100 µM],31.9% [100 µM],-29.5% [100 µM] (active),35.9% [100 µM],21.2% [100 µM],50% [100 µM],20.7% [100 µM],–

# Source: PubChem BioAssay (NCI)
